In the library only some 1.2% were active in any assay of this set; here they are far more common.
NSD2 HMT inh = blocks human histone methyltransferase NSD2; O96028; NSD2 peptide methylation, AlphaScreen, 120 min; inhibition, % at 12.5 µM; actives 0.54% (n = 310,000); in the data active = inhibition above about 50%
Target sequence (O96028 whole entry, looked up): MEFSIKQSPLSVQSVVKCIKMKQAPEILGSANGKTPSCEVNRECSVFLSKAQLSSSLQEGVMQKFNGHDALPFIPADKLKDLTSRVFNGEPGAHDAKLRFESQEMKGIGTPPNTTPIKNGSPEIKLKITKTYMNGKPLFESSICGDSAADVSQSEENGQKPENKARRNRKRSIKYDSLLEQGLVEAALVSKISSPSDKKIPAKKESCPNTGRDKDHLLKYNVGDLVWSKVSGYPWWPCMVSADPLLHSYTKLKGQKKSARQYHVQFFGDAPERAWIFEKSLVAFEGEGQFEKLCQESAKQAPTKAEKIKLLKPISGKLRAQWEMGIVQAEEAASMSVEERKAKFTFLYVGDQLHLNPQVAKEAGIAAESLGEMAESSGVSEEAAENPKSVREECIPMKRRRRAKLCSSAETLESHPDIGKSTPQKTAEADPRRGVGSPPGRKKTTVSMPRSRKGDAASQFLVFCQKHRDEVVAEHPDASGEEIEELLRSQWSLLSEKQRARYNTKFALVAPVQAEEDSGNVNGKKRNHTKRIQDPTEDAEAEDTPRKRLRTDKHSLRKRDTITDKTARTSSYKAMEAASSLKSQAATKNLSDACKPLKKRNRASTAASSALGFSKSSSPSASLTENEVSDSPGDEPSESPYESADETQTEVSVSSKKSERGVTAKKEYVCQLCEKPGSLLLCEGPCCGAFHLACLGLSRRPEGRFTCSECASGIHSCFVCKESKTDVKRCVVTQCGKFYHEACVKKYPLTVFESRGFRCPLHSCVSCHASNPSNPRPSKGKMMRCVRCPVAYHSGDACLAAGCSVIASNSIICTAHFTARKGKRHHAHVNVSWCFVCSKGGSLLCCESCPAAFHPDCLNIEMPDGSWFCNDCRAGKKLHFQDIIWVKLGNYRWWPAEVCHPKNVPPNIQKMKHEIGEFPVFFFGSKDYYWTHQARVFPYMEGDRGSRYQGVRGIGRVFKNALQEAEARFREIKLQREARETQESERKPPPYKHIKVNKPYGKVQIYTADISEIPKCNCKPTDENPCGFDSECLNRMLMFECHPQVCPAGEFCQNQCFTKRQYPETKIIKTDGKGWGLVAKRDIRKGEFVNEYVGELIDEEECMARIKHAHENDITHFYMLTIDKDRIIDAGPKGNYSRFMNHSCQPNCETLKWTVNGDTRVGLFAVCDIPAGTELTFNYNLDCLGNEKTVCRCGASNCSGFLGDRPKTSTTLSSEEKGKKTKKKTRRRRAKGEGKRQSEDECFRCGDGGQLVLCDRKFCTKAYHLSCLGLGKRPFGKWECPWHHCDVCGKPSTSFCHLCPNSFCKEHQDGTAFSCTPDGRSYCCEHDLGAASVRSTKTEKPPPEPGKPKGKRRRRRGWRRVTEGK
N-glyco inh = N-linked glycosylation inhibition. D54 ERlucT glycosylation luciferase reporter, 24 h; percent of 100 nM tunicamycin response. reporter increase, % at 12.5 µM. AID 588692. actives 0.23% (n = 360,000);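 active = mean luciferase reporter signal, scaled so untreated is 0 and the glycosylation-blocking control 100, at or above a set limit in every replicate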;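 also: luciferase carries N-glycosylation sites so blocking glycosylation raises the light; 0% = median of neutral control wells and 100% = median of 100 nM tunicamycin wells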
Casp6 inh = inhibitors of human caspase-6. purified caspase-6, Z-VEID-R110 cleavage fluorescence. inhibition, % at 12.5 µM. actives 0.53% (n = 350,000);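 active = mean inhibition across replicates at least about 35%, with every replicate also reaching that limit, limit read from the data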;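 also: 0% = median of neutral control wells and 100% = no fluorescence left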
RAD52 inh = blocks human RAD52 DNA annealing | P43351 | recombinant RAD52 DNA annealing, FRET fluorescence | inhibition, % at 18.7 µM | actives 0.46% (n = 360,000);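 active = every replicate showing at least 50% inhibition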
RAD54 inh = RAD54 (human) branch migration inhibition. RAD54 Holliday junction branch migration, FAM/BHQ fluorescence. AID 602329. actives 0.14% (n = 360,000). inhibition, % at 10.4 µM. Q92698;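 active = mean normalized replicate activity at least 40 and at least half of replicates scoring 40 or more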;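 also: 0% = median of neutral control wells and 100% = median of positive control wells; inhibitors cause a drop in the FAM fluorescence signal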
AlphaScreen art = counter-screen for NSD2 inhibitors: AlphaScreen artifacts; shares compounds with NSD2 HMT inh; AlphaScreen artifact counterscreen, preloaded methylated H4 peptide; AC35, µM (top dose mostly 10 µM), for inactives: at the top dose activity change, negative = signal loss; actives 9.4% (n = 1,500); AID 1053174; call rule not given here
* marks the source's active call; other numbers are inactive results; x = not tested or not shown.

SMILES | NSD2 HMT inh | N-glyco inh | Casp6 inh | RAD52 inh | RAD54 inh | AlphaScreen art
CCOCCCNC(=O)Cn1cc2c(n1)-c1c(oc(C(=O)N3CCCC3)c1C)CC2 | 97.1* | -1.0 | 8.4 | -21.5 | 20.2 | -7.7%
NC(=O)c1nsc(C(=O)N(c2ccccc2)C(C(=O)NCC2CCCO2)c2ccc3ncccc3c2)c1N (stereo not given) | 59.1* | -2.6 | 1.7 | 8.5 | 0.3 | 5.9%
CC(=O)NC(c1ccccc1)c1nc(-c2cccc(F)c2)cs1 (stereo not given) | 1.4 | 0.2 | 2.0 | -33.2 | -11.2 | x
C[C@H]1CN([C@@H](C)CO)C(=O)c2cc(NC(=O)CCCN(C)C)ccc2O[C@H]1CN(C)C(=O)Nc1cccc2ccccc12 | x | x | -5.3 | -17.7 | 11.9 | x
C[C@H](CO)N1C[C@H](C)[C@@H](CN(C)C(=O)C2CCCCC2)OCCCC[C@H](C)Oc2ccc(NC(=O)C3CCCCC3)cc2C1=O | x | x | -3.5 | 11.3 | -0.3 | x
CC(C)NC(=O)N(C)C[C@@H]1OCCCC[C@@H](C)Oc2ccc(NS(=O)(=O)c3cn(C)cn3)cc2C(=O)N([C@H](C)CO)C[C@H]1C | x | x | 1.9 | -3.2 | -0.5 | x
O=C(/C=C/c1cn(-c2ccccc2)nc1-c1cccnc1)N1CCCC1 | -0.9 | 2.6 | 0.1 | -8.0 | x | x
N#CCC(=O)c1sccc1-n1cccc1 | 91.9* | 1.3 | 19.5 | -123.6 | -24.2 | -4.6%
CO[C@@H]1CN(C)C(=O)c2cc(NC(=O)CC(F)(F)F)ccc2OC[C@H](C)N(C(C)=O)C[C@H]1C | x | x | 1.5 | -88.7 | x | x
CC(C)(C)c1ccc(C(=O)N/C(=C\c2ccco2)C(=O)O)cc1 | 3.7 | 0.6 | 14.9 | -19.5 | x | x
O=C(NNC(=O)c1ccc(NC(=O)C2CC2)cc1)c1ccc(F)cc1 | 52.3* | 0.2 | -0.3 | -8.6 | -13.0 | -5.1%
COc1ccc(C2=NNC(c3cccs3)=Nc3ccc(OC)cc32)cc1 | 51.0* | -2.9 | x | x | -6.6 | -14.4%
C=C[C@@H](OC)[C@H](OC(=O)Nc1ccc(SC)cc1)c1ccc(OCCO)cc1 | x | x | 1.6 | -3.4 | -3.2 | x
Cc1cccc(N2NC(=O)/C(=C/c3ccc(-c4ccc(Cl)c(C(=O)O)c4)o3)C2=O)c1 | 76.3* | -0.5 | 51.8* | -5.7 | x | -7.8%
CCCCn1c(NC(=O)c2ccccc2Cl)c(C#N)c2nc3ccccc3nc21 | 113.8* | 0.7 | x | x | 7.0 | 4.1%
CCCN1[C@@H]2c3ccc(C4=CCCCC4)c(=O)n3C[C@@H]2[C@@H](CO)[C@@H]1C(=O)NC1Cc2ccccc2C1 | x | x | 1.7 | -19.3 | -1.5 | x
COc1cc(N)c(C(=O)c2nccc3cc(OC)c(OC)cc23)cc1OC | 72.0* | 1.0 | 11.2 | 5.5 | -10.0 | -2.5%
Cc1[nH][nH]c(=O)c1C(c1c(C)[nH][nH]c1=O)c1cn(C)c2ccccc12 | 51.4* | 10.4 | 34.7 | -7.4 | x | -3.1%
C[C@H](CO)N1C[C@H](C)[C@@H](CN(C)S(=O)(=O)c2cccs2)OCCCC[C@H](C)Oc2ccc(NC(=O)Nc3cccc4ccccc34)cc2C1=O | x | x | x | x | 1.7 | x
Cc1ccc(CN2C(=O)N/C(=C\c3cccn3-c3cccc(C(=O)O)c3)C2=O)cc1 | 59.3* | -7.7 | 60.3* | -50.8 | -1.6 | -6.0%
CCOCCCNC1=C(Cl)C(=O)c2ccccc2C1=O | 81.0* | 9.3 | 7.6 | -6.3 | x | -14.2%
CCO/C=C/C(=O)N(C)CCC#N | 125.1* | -1.9 | x | x | 7.3 | -6.8%
CO[C@H]1CN(C)C(=O)c2ccc(NC(=O)C3CC3)cc2OC[C@H](C)N(C(=O)c2ccccc2)C[C@H]1C | x | x | -0.7 | 8.6 | -3.7 | x
Cc1cc(NC(=O)CSc2nc(C(C)C)nc3sc(C)c(C)c23)no1 | -2.1 | 2.1 | -0.7 | -11.1 | -3.9 | x
O=C(Nc1cccc(O)c1)c1ccc(Br)cc1 | 67.4* | -6.4 | x | x | x | 0.3%
SMILES | NSD2 HMT inh | N-glyco inh | Casp6 inh | RAD52 inh | RAD54 inh | AlphaScreen art
COCCN(C(=O)c1cc2c(s1)CCCCC2)c1c(N)n(CC(C)C)c(=O)[nH]c1=O | -1.5 | 1.9 | 5.9 | -6.6 | -3.7 | x
O=C(C[C@@H]1C[C@@H]2c3cc(NC(=O)NC4CCCC4)ccc3O[C@@H]2[C@@H](CO)O1)NCc1cc(F)ccc1F | x | x | x | x | 4.9 | x
CCCNC(=O)C[C@H]1CC[C@@H]2[C@H](COc3ccc(NC(=O)c4ccccc4)cc3C(=O)N2C)O1 | x | x | 0.8 | -4.7 | 6.0 | x
CC(=O)Nc1ccc(NC(=O)CSc2ncc(C(=O)Nc3ccccc3)c(=O)n2C)cc1 | -2.4 | 13.7 | 0.6 | 4.9 | -2.4 | x
O=c1c2ccccc2nc(COc2ccccc2)n1/N=C/c1ccc(O)c(O)c1 | 64.9* | -5.6 | 13.5 | 2.8 | -9.1 | -13.4%
COc1ccc(COc2ncnc3ccc(Br)cc23)cc1F | 122.2* | -2.2 | -2.1 | -16.0 | 1.1 | -3.1%
CCN(CC)CCSc1nc2ccccc2c(=S)n1-c1ccccc1 | 108.5* | x | -8.2 | 3.1 | x | -15.2%
O=C(Nc1cccc(Br)c1)C1CCCC1 | -0.1 | -0.2 | -2.4 | -5.3 | 2.7 | x
CCC(=O)Nc1cc(-c2cc3ccccc3oc2=O)ccc1OC | -12.7 | -3.9 | 1.4 | -30.7 | x | x
CN(C(=O)c1ccco1)c1nc(-c2ccc(Cl)cc2)cs1 | 0.9 | -0.2 | -3.5 | 0.5 | -8.1 | x
COc1ccc(N=c2scc(C)n2CCCN2CCCC2=O)cc1 | 151.3* | -1.3 | 0.4 | -20.9 | x | 1.7%
CCC(CC)COC(=O)C1=C(C)NC(=O)NC1c1ccc(OC)cc1 (stereo not given) | -0.6 | -1.0 | -2.0 | -0.4 | -4.0 | x
O=c1[nH]c(CN2CCCCC2)ccc1O | 64.8* | 0.7 | 22.1 | -49.8 | x | 0.5%
Cc1ccc(S(=O)(=O)/N=C2\C=C(Nc3cccc(C(=O)O)c3)C(=O)c3ccccc32)cc1 | 171.8* | 2.2 | 99.4* | 2.3 | 4.5 | -15.7%
COc1ccc2c3c(n(C)c2c1)[C@H](CO)N(CC1CC1)CC31CCN(C(=O)c2ccc(F)cc2)CC1 | x | x | -1.6 | -36.6 | x | x
Fc1ccc(NC(=S)Nc2ccc3nccnc3c2)cc1 | 104.7* | 1.6 | 15.2 | -11.3 | x | -3.0%
O=C1C(Cl)=C(NCCN2CCOCC2)C(=O)c2ccccc21 | 101.3* | 7.5 | 69.6* | 7.2 | 7.0 | 1.3%
CCCCN1C(=O)CC(Sc2ccccc2C(=O)O)C1=O (stereo not given) | -1.7 | 2.4 | 8.6 | 2.2 | 5.8 | x
COc1ccc(C#Cc2ccc3c(c2)[C@@H]2[C@@H](CCN2S(=O)(=O)c2ccc(OC)cc2)[C@H](CO)N3C)cc1 | x | x | 0.1 | -4.4 | 15.2 | x
COc1cc(Br)c(C(=O)c2nccc3cc(OC)c(OC)cc23)cc1OC | 99.3* | 2.4 | 97.1* | 37.7 | 32.8 | -4.9%
O=C1C=C(N(CCO)Cc2ccccc2)c2ccccc2C1=O | 75.9* | 7.5 | x | x | -2.1 | -3.7%
C[C@@H]1CN([C@@H](C)CO)C(=O)c2cc(NS(C)(=O)=O)ccc2O[C@H]1CN(C)C(=O)NC1CCCCC1 | x | x | 8.1 | 3.0 | -1.5 | x
COc1cc(N(C)C)ccc1C=c1c2ccccc2n2c1cc(-c1ccccc1)[n+]2C | 85.2* | 8.6 | 61.3* | 45.0 | x | 1.48µM*
COc1cc(/C=C2\C(=N)N3N=C(S(C)(=O)=O)SC3=NC2=O)ccc1OCCOc1ccc(C)cc1 | 5.6 | 1.7 | 16.3 | -19.0 | -9.4 | x
COC(=O)c1ccccc1NC1=C/C(=N\S(=O)(=O)c2ccc(C(=O)O)cc2)c2ccccc2C1=O | 151.2* | -1.0 | x | x | -7.1 | 8.09µM*
CN1/C(=N\O)c2cccc3cccc1c23 | 55.3* | 2.7 | x | x | 17.6 | 8.0%

Source: PubChem
